Consider nine molecules from PubChem BioAssay (NCI).

Test systems include SR leukemia; RPMI-8226 leukemia; OVCAR-8 ovarian; OVCAR-5 ovarian; OVCAR-4 ovarian; SK-OV-3 ovarian; IGROV1 ovarian; OVCAR-3 ovarian; HS 578T breast; NCI/ADR-RES ovarian; BT-549 breast; MDA-MB-435 melanoma; SW-620 colon; MCF7 breast; HCT-116 colon; HCC-2998 colon; KM12 colon; T-47D breast.
Common to all, as to experiment: NCI-60 one-dose screen, 48 h (100 = growth as untreated, 0 = no growth, -100 = all killed)
Holding throughout (details): 10 µM unless noted

SMILES strings stand for the structures. Compounds without any hit were thinned out: in the full panel of roughly 83,000, 20% have a hit.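 Negative percent growth values reflect cell death: -40 means 40% of the cells present at the start died, and -100 means all died.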 A number with no mark means an inactive call. The source made the active and inactive calls. How the source made its calls: active means growth percent below 10; inactive means the rest.

Take `CSc1nc(N)c2c(n1)NC(c1ccccc1)C1CCc3ccccc3C1=N2` (stereo unspecified): the growth in the assay with SR leukemia is 8.22% (active); with RPMI-8226 leukemia, 36.6%; in the assay on OVCAR-8 ovarian, 42.1%; in the assay with OVCAR-5 ovarian, 121%; with OVCAR-4 ovarian it was 41.6%; with SK-OV-3 ovarian, 85.8%. Also, the growth in the assay with IGROV1 ovarian is 40.4%; in the assay with OVCAR-3 ovarian, 43.9%; with HS 578T breast, 62%; in the assay with NCI/ADR-RES ovarian, 35.8%; in the assay with BT-549 breast, 73.9%; in the assay on MDA-MB-435 melanoma, 55.9%. Also, the growth in the assay on SW-620 colon is 67.7%; with MCF7 breast, 57.1%; in the assay on HCT-116 colon, 32.3%; in the assay with HCC-2998 colon, 88.8%; in the assay on KM12 colon, 48.3%.
Turning to `COC(=O)[C@H](C)NC(=O)[C@@H]1CCCN1C(=O)CNC(=O)[C@H](C)N`, the growth with SR leukemia is 114%; with RPMI-8226 leukemia, 116%; with OVCAR-8 ovarian, 105%; in the assay on OVCAR-5 ovarian it was 114%; with OVCAR-4 ovarian, 89.1%; in the assay with SK-OV-3 ovarian it was 102%. Further, the growth is 109% in the assay on IGROV1 ovarian; 112% in the assay with OVCAR-3 ovarian; 99.8% in the assay with HS 578T breast; 106% in the assay on NCI/ADR-RES ovarian; 97.6% in the assay on T-47D breast; 102% with MDA-MB-435 melanoma. The growth was 105% in the assay on SW-620 colon; 110% in the assay with MCF7 breast; 99.6% in the assay on HCT-116 colon; 106% in the assay with HCC-2998 colon; 104% in the assay with KM12 colon.
As to `COC(=O)c1nc(-c2ccccc2)oc1S(=O)(=O)N1CCN(c2ccc(OC)cc2)CC1`, the growth is -1.38% (active) in the assay with SR leukemia; 37.3% in the assay on RPMI-8226 leukemia; 83.8% in the assay on OVCAR-8 ovarian; 88.7% in the assay with OVCAR-5 ovarian; 88.7% in the assay with OVCAR-4 ovarian; 104% in the assay with SK-OV-3 ovarian. Besides, the growth in the assay on IGROV1 ovarian was 71.7%; in the assay with OVCAR-3 ovarian it was 45.4%; in the assay with HS 578T breast it was 89.2%; in the assay on NCI/ADR-RES ovarian, 104%; in the assay with BT-549 breast, 76.6%; with MDA-MB-435 melanoma, 77.2%. Besides, the growth in the assay on SW-620 colon is 41.4%; with MCF7 breast, 45.4%; in the assay on HCT-116 colon, 60.9%; with HCC-2998 colon it was 104%; in the assay on KM12 colon, 86.2%.
With `Cc1oc2ccc(O)c(CN3CCCCCC3)c2c1C(=O)Nc1ccc(C(F)(F)F)cc1`, the growth was -8.44% (active) with SR leukemia; 75.1% in the assay on RPMI-8226 leukemia; 66.3% with OVCAR-8 ovarian; 85.8% with OVCAR-5 ovarian; 58.6% in the assay with OVCAR-4 ovarian; 76.3% with SK-OV-3 ovarian. In addition, the growth in the assay on IGROV1 ovarian is 54.3%; with OVCAR-3 ovarian, 62%; in the assay with HS 578T breast it was 65.5%; in the assay with NCI/ADR-RES ovarian, 53.6%; in the assay on BT-549 breast, 78.5%; with MDA-MB-435 melanoma, 58.2%. The growth was 67.4% in the assay on SW-620 colon; 48.1% in the assay on MCF7 breast; 32.7% in the assay with HCT-116 colon; 11.2% in the assay on HCC-2998 colon; 65.5% in the assay on KM12 colon.
Take `CC(C)(C)[C@H](OCc1cn([C@H]2C[C@@H](O)[C@@H](CO)O2)c(=O)[nH]c1=O)c1ccc(C#Cc2ccccc2)cc1[N+](=O)[O-]`: the growth in the assay with SR leukemia was 35.7%; in the assay on RPMI-8226 leukemia, 36.8%; in the assay on OVCAR-8 ovarian, 87%; in the assay on OVCAR-5 ovarian, 97.6%; in the assay on OVCAR-4 ovarian, 85%; in the assay on SK-OV-3 ovarian it was 93.5%. For the same molecule, the growth in the assay with IGROV1 ovarian was 88%; in the assay on OVCAR-3 ovarian, 87.7%; in the assay with HS 578T breast, 77.9%; in the assay on NCI/ADR-RES ovarian it was 87.5%; with BT-549 breast, 27.6%; in the assay on MDA-MB-435 melanoma, 92.6%. Also, the growth was 101% in the assay with SW-620 colon; 3.01% (active) in the assay on MCF7 breast; 32.3% in the assay on HCT-116 colon; 87.1% in the assay on HCC-2998 colon; 84.9% with KM12 colon.
With `COc1ccc(-c2cn(Cc3ccc4c(Br)cc(Br)c(O)c4n3)nn2)cc1`, the growth in the assay with SR leukemia is -23.1% (active); in the assay on RPMI-8226 leukemia, 67.2%; with OVCAR-8 ovarian, 88.7%; with OVCAR-5 ovarian it was 95.6%; in the assay on OVCAR-4 ovarian it was 96.2%; in the assay with SK-OV-3 ovarian, 108%. Besides, the growth in the assay with IGROV1 ovarian is 56.6%; in the assay with OVCAR-3 ovarian, 73.2%; in the assay with HS 578T breast it was 109%; with NCI/ADR-RES ovarian it was 102%; in the assay with BT-549 breast, 111%; with MDA-MB-435 melanoma, 89%. The growth in the assay with SW-620 colon was 75.4%; in the assay with MCF7 breast, 67.4%; with HCT-116 colon it was 77.8%; in the assay on HCC-2998 colon it was 101%; in the assay with KM12 colon, 99.4%.
Regarding `COc1ccc(Cn2cc3c(c2)-c2oncc2CC3)cc1`, the growth was 40.7% in the assay on SR leukemia; 48.9% in the assay on RPMI-8226 leukemia; 83.2% with OVCAR-8 ovarian; 83.9% with OVCAR-5 ovarian; 89.8% in the assay with OVCAR-4 ovarian; 67.1% in the assay with SK-OV-3 ovarian. For the same molecule, the growth with IGROV1 ovarian was 49.6%; with OVCAR-3 ovarian, 108%; in the assay on HS 578T breast it was 70.9%; with NCI/ADR-RES ovarian, 33.7%; in the assay on BT-549 breast, 64.3%; with MDA-MB-435 melanoma, -40.8% (active). Moreover, the growth in the assay with SW-620 colon was 27.2%; in the assay on MCF7 breast it was 35.4%; with HCT-116 colon, 29.6%; in the assay on HCC-2998 colon, 68.1%; in the assay on KM12 colon it was 52.3%.
Turning to `Cc1nc2cccc(NCc3ccc(C(=O)NO)cc3)c2c(=O)n1-c1ccccc1`, the growth is 14.8% with SR leukemia; 18.5% in the assay with RPMI-8226 leukemia; 3.81% (active) in the assay with OVCAR-8 ovarian; 40% with OVCAR-5 ovarian; 62.2% in the assay on OVCAR-4 ovarian; 4.52% (active) in the assay on SK-OV-3 ovarian. Also, the growth in the assay on IGROV1 ovarian was 20.4%; with OVCAR-3 ovarian it was 43.9%; with HS 578T breast, 56.8%; in the assay on NCI/ADR-RES ovarian, 19.2%; with BT-549 breast it was 73.4%; in the assay on MDA-MB-435 melanoma, 27%. Moreover, the growth is 7.22% (active) in the assay with SW-620 colon, -32.6% (active) in the assay with HCT-116 colon, 86.3% in the assay on HCC-2998 colon and 29.8% with KM12 colon.
`COc1ccc(S(=O)(=O)N(C)c2oc(-c3ccc(Cl)cc3)nc2C#N)cc1`: the growth with SR leukemia was 29.3%; with RPMI-8226 leukemia, 69.7%; with OVCAR-8 ovarian, 96%; with OVCAR-5 ovarian, 94.6%; in the assay on OVCAR-4 ovarian it was 76.4%; with SK-OV-3 ovarian, 91.2%. For the same molecule, the growth was 77.7% with IGROV1 ovarian; 82.2% in the assay on OVCAR-3 ovarian; 64.9% with HS 578T breast; 58.6% in the assay on NCI/ADR-RES ovarian; -3.32% (active) in the assay with MDA-MB-435 melanoma; 43.3% with SW-620 colon. Also, the growth in the assay with MCF7 breast was 52.5%; in the assay on HCT-116 colon, 72%; in the assay with HCC-2998 colon, 76.2%; in the assay with KM12 colon, 56.6%.
